From PubChem BioAssay (NCI)
Compounds without any hit were thinned out: in the full panel of roughly 83,000, 20% have a hit.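 Cell lines were cultured in 96-well plates, exposed to a single compound concentration, and assessed for percent growth 48 hours later.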 Active and inactive are the calls of the source. Rule for the calls: active = growth percent below 10; inactive = the rest.

Experiments:
Experiment in all cases: NCI-60 one-dose screen, 48 h (100 = growth as untreated, 0 = no growth, -100 = all killed)
Settings in all cases: 10 µM
RPMI-8226 leukemia = tested on: RPMI-8226 leukemia
OVCAR-8 ovarian = tested on: OVCAR-8 ovarian
OVCAR-5 ovarian = tested on: OVCAR-5 ovarian
OVCAR-4 ovarian = tested on: OVCAR-4 ovarian
SK-OV-3 ovarian = tested on: SK-OV-3 ovarian
IGROV1 ovarian = tested on: IGROV1 ovarian
OVCAR-3 ovarian = tested on: OVCAR-3 ovarian
HS 578T breast = tested on: HS 578T breast
NCI/ADR-RES ovarian = tested on: NCI/ADR-RES ovarian

Measured: growth

O=c1[nH]n(C(=S)N/N=C/c2ccc(F)cc2)c(=O)c2ccccc12
active: RPMI-8226 leukemia -22.5%
inactive: OVCAR-8 ovarian 36.4% | OVCAR-5 ovarian 91.2% | OVCAR-4 ovarian 82% | SK-OV-3 ovarian 102% | IGROV1 ovarian 90.5% | OVCAR-3 ovarian 32.5% | HS 578T breast 91.6% | NCI/ADR-RES ovarian 31.1%

O=C1Nc2cc(Cl)ccc2/C1=C/c1ccc(OCc2ccc(Br)cc2F)cc1
inactive: OVCAR-5 ovarian 25.2%
active: RPMI-8226 leukemia 0.87% | OVCAR-8 ovarian -79.6% | OVCAR-4 ovarian -53.8% | SK-OV-3 ovarian -20.3% | IGROV1 ovarian -41.9% | OVCAR-3 ovarian -82.1% | HS 578T breast -16.8% | NCI/ADR-RES ovarian -71%

CCN1CCN(Cc2ccc(NC(=O)c3cccc(-n4cc(-c5ccc(NC(C)=O)nc5)nn4)c3)cc2C(F)(F)F)CC1
inactive: RPMI-8226 leukemia 80.6% | OVCAR-8 ovarian 99% | OVCAR-5 ovarian 158% | OVCAR-4 ovarian 98% | SK-OV-3 ovarian 96.6% | IGROV1 ovarian 127% | OVCAR-3 ovarian 131% | HS 578T breast 101% | NCI/ADR-RES ovarian 100%

C=C(C)[C@@H]1CC[C@]2(C(=O)OC)CC[C@]3(C)[C@H](CC[C@@H]4[C@@]5(C)CC[C@H](N)C(C)(C)[C@@H]5CC[C@]43C)[C@@H]12
active: RPMI-8226 leukemia -30.7% | OVCAR-8 ovarian -77.4% | OVCAR-5 ovarian -100% | OVCAR-4 ovarian -93.1% | SK-OV-3 ovarian -54.8% | IGROV1 ovarian -95.8% | OVCAR-3 ovarian -78.1% | HS 578T breast -59.3% | NCI/ADR-RES ovarian -83%

CO[C@@H]1CSS[C@H]1Cn1nc(-c2ccc(Oc3ccccc3)cc2)c2c(N)ncnc21
inactive: RPMI-8226 leukemia 34.3% | OVCAR-8 ovarian 82.9% | OVCAR-5 ovarian 82.3% | OVCAR-4 ovarian 67.3% | SK-OV-3 ovarian 30.2% | IGROV1 ovarian 80.4% | OVCAR-3 ovarian 104% | HS 578T breast 72.6% | NCI/ADR-RES ovarian 65.8%

COc1ccc(-c2ccc(/C=N/NC(=O)c3[nH]c4ccc(Br)cc4c3-c3ccccc3)o2)cc1
active: NCI/ADR-RES ovarian -22.8%
inactive: RPMI-8226 leukemia 18.9% | OVCAR-8 ovarian 37.1% | OVCAR-5 ovarian 68.5% | OVCAR-4 ovarian 44.2% | SK-OV-3 ovarian 49.2% | IGROV1 ovarian 64.6% | OVCAR-3 ovarian 21.1% | HS 578T breast 28.5%

CC(=O)NNc1ccc2nnc(-c3ccc(Br)cc3)n2n1
inactive: RPMI-8226 leukemia 91.7% | OVCAR-8 ovarian 105% | OVCAR-5 ovarian 102% | OVCAR-4 ovarian 99.4% | SK-OV-3 ovarian 81.2% | IGROV1 ovarian 105% | OVCAR-3 ovarian 104% | HS 578T breast 102% | NCI/ADR-RES ovarian 101%

CO[C@@H]1CSSC1Cn1nc(-c2ccc(Oc3ccccc3)cc2)c2c(N)ncnc21 (stereo partly specified)
active: SK-OV-3 ovarian 1.98%
inactive: RPMI-8226 leukemia 34.6% | OVCAR-8 ovarian 75.5% | OVCAR-5 ovarian 62.5% | OVCAR-4 ovarian 53.3% | IGROV1 ovarian 53.1% | OVCAR-3 ovarian 56% | HS 578T breast 61.6% | NCI/ADR-RES ovarian 57.5%

O=C(O)CCCCCCCCCCN1C(=O)/C(=C/c2cnc(-c3ccc(Cl)cc3)s2)SC1=S
inactive: RPMI-8226 leukemia 74.9% | OVCAR-5 ovarian 56.9% | OVCAR-4 ovarian 67% | IGROV1 ovarian 23.9% | HS 578T breast 58.6% | NCI/ADR-RES ovarian 11%
active: OVCAR-8 ovarian -2.09% | SK-OV-3 ovarian 3.51% | OVCAR-3 ovarian -15.1%

CC(=O)Nc1ccc(-n2cnc3cc(-c4ccc(O)cc4)ccc32)cc1F
active: OVCAR-3 ovarian 6.74% | NCI/ADR-RES ovarian 4.16%
inactive: RPMI-8226 leukemia 14.3% | OVCAR-8 ovarian 15.9% | OVCAR-5 ovarian 42.7% | OVCAR-4 ovarian 61% | SK-OV-3 ovarian 13% | IGROV1 ovarian 35.9% | HS 578T breast 18.7%

COc1ccsc1/C=N/NC(=O)c1[nH]c2ccc(Br)cc2c1-c1ccccc1
active: RPMI-8226 leukemia -13.6% | OVCAR-8 ovarian -16.2% | HS 578T breast -1.24% | NCI/ADR-RES ovarian -23.9%
inactive: OVCAR-5 ovarian 26.6% | OVCAR-4 ovarian 22.1% | SK-OV-3 ovarian 20.9% | IGROV1 ovarian 22.6% | OVCAR-3 ovarian 25.8%

Clc1ccc(/C=N/Nc2ncnc3sc4c(c23)CCN(Cc2ccccc2)C4)cc1
active: OVCAR-8 ovarian -56.2% | OVCAR-5 ovarian -18.8% | OVCAR-4 ovarian -75.9% | OVCAR-3 ovarian -79.9% | HS 578T breast -11% | NCI/ADR-RES ovarian -55.2%
inactive: RPMI-8226 leukemia 14% | SK-OV-3 ovarian 30.3% | IGROV1 ovarian 34.4%

CCC(C)S(=O)(=O)c1oc(-c2ccc(C)cc2)nc1S(=O)(=O)c1ccccc1 (stereo unspecified)
inactive: SK-OV-3 ovarian 65.5%
active: RPMI-8226 leukemia -44.5% | OVCAR-8 ovarian -65.8% | OVCAR-5 ovarian -91.3% | OVCAR-4 ovarian -83.7% | IGROV1 ovarian -92.9% | OVCAR-3 ovarian -81.1% | HS 578T breast -12.1% | NCI/ADR-RES ovarian -55.2%

Cc1ccc(NC(=O)c2ccc(-n3c(=O)[nH]c4ccccc4c3=O)cc2)cc1
inactive: RPMI-8226 leukemia 133% | OVCAR-8 ovarian 52.9% | OVCAR-5 ovarian 106% | OVCAR-4 ovarian 98.8% | SK-OV-3 ovarian 82.5% | IGROV1 ovarian 103% | OVCAR-3 ovarian 90.5% | HS 578T breast 78.3% | NCI/ADR-RES ovarian 80.2%

CNCc1cccc2c1OCCCCCC[C@@](C)(O)CC1(CC1)S(=O)(=O)c1ccc(cc1)-c1cnc(N)c(n1)C(=O)N2
active: RPMI-8226 leukemia -31.3% | OVCAR-8 ovarian -65.5% | OVCAR-5 ovarian -89.7% | OVCAR-4 ovarian -76.9% | SK-OV-3 ovarian -87.9% | IGROV1 ovarian -91.2% | OVCAR-3 ovarian -91.1% | HS 578T breast -40.5% | NCI/ADR-RES ovarian -92.1%

O=c1oc2ccc(-c3ccc(F)cc3F)cc2c(=O)n1-c1ccc(Cl)c(C(F)(F)F)c1
inactive: OVCAR-4 ovarian 16.1% | IGROV1 ovarian 17.8% | OVCAR-3 ovarian 11.7%
active: RPMI-8226 leukemia -32.1% | OVCAR-8 ovarian 6.71% | OVCAR-5 ovarian -2.12% | SK-OV-3 ovarian -4.08% | HS 578T breast -0.864% | NCI/ADR-RES ovarian -12.2%

N#Cc1c(Cl)nc(SCc2ccc(F)cc2)nc1-c1ccc(F)cc1
inactive: RPMI-8226 leukemia 91.4% | OVCAR-8 ovarian 89.2% | OVCAR-5 ovarian 95.6% | OVCAR-4 ovarian 95% | SK-OV-3 ovarian 103% | IGROV1 ovarian 109% | OVCAR-3 ovarian 111% | HS 578T breast 95.2% | NCI/ADR-RES ovarian 86.6%

CN1CCN(c2ccc(Nc3nc(NCCCNC(=O)c4ccc(F)cc4)c4sccc4n3)cc2)CC1
active: RPMI-8226 leukemia -22.5%
inactive: OVCAR-8 ovarian 47.5% | OVCAR-5 ovarian 78.2% | OVCAR-4 ovarian 80.1% | SK-OV-3 ovarian 102% | IGROV1 ovarian 77.8% | OVCAR-3 ovarian 61.6% | HS 578T breast 84.1% | NCI/ADR-RES ovarian 76.2%

CC(C)CCSc1nc(NC2CC2)c(C#N)c(-c2ccc(C(C)C)cc2)n1
inactive: RPMI-8226 leukemia 101% | OVCAR-8 ovarian 110% | OVCAR-5 ovarian 111% | OVCAR-4 ovarian 112% | SK-OV-3 ovarian 96.5% | IGROV1 ovarian 113% | OVCAR-3 ovarian 117% | HS 578T breast 108% | NCI/ADR-RES ovarian 108%

O=C1Nc2ccc(F)cc2/C1=C/c1cccc(OCc2ccccn2)c1
inactive: RPMI-8226 leukemia 18.6% | OVCAR-8 ovarian 25.7% | OVCAR-5 ovarian 60.4% | OVCAR-4 ovarian 61.3% | SK-OV-3 ovarian 69.6% | IGROV1 ovarian 41.9% | OVCAR-3 ovarian 27%
active: HS 578T breast -6.56% | NCI/ADR-RES ovarian 7.99%

Cc1ccc(C(=O)Nc2ccc(-n3c(C)nc4c(cnn4-c4ccccc4)c3=O)cc2)cc1
inactive: RPMI-8226 leukemia 58.4% | OVCAR-8 ovarian 76.8% | OVCAR-5 ovarian 86% | OVCAR-4 ovarian 49.8% | SK-OV-3 ovarian 97.4% | IGROV1 ovarian 71.6% | OVCAR-3 ovarian 97% | HS 578T breast 84.8% | NCI/ADR-RES ovarian 52.7%

O=C1Nc2cc(-c3ccc(NC(=O)c4cccs4)cc3)ccc2/C1=C/c1ccc[nH]1
inactive: RPMI-8226 leukemia 52.4% | OVCAR-8 ovarian 63.4% | OVCAR-5 ovarian 89.7% | OVCAR-4 ovarian 50.4% | SK-OV-3 ovarian 108% | IGROV1 ovarian 97.8% | OVCAR-3 ovarian 69.6% | HS 578T breast 73.3% | NCI/ADR-RES ovarian 62.1%

Cc1ccc(NC(=O)NCn2c(=O)[nH]c3ccccc3c2=O)cc1
inactive: RPMI-8226 leukemia 92.7% | OVCAR-8 ovarian 39.9% | OVCAR-5 ovarian 94.2% | OVCAR-4 ovarian 50.8% | SK-OV-3 ovarian 57.8% | IGROV1 ovarian 76.6% | OVCAR-3 ovarian 87.6% | HS 578T breast 55.3% | NCI/ADR-RES ovarian 70.7%

O=C(Nc1ccc(F)c(Cl)c1)c1cc(-c2ccc(F)cc2F)ccc1O
active: RPMI-8226 leukemia -28.6% | OVCAR-8 ovarian 6.82% | OVCAR-5 ovarian 0.459% | SK-OV-3 ovarian -5.38% | OVCAR-3 ovarian 9.88% | HS 578T breast -3% | NCI/ADR-RES ovarian -15.1%
inactive: OVCAR-4 ovarian 12.9% | IGROV1 ovarian 16.4%

CC(=O)Nc1nc(-c2ccc(N3CCN(C)CC3)c(NS(=O)(=O)c3ccc(C(F)(F)F)cc3)c2)cs1
inactive: OVCAR-5 ovarian 44.8% | OVCAR-4 ovarian 43.3% | SK-OV-3 ovarian 77% | IGROV1 ovarian 47.5%
active: RPMI-8226 leukemia -29.4% | OVCAR-8 ovarian 8.42% | OVCAR-3 ovarian -3.33% | NCI/ADR-RES ovarian -18.2%

COc1ccc(/C(C)=N/N=C2C(=O)N(C)c3ccc(Br)cc32)cc1S(N)(=O)=O
inactive: RPMI-8226 leukemia 79.3% | OVCAR-8 ovarian 27.4% | OVCAR-5 ovarian 81.4% | OVCAR-4 ovarian 48.4% | IGROV1 ovarian 71.5% | OVCAR-3 ovarian 69.6% | HS 578T breast 39.7% | NCI/ADR-RES ovarian 68.2%

CN1CCN(c2ccc(Nc3nc(NCCCNC(=O)c4ccc(Cl)cc4)c4sccc4n3)cc2)CC1
inactive: RPMI-8226 leukemia 48.5% | OVCAR-8 ovarian 67.9% | OVCAR-5 ovarian 90.8% | OVCAR-4 ovarian 70.6% | SK-OV-3 ovarian 103% | IGROV1 ovarian 88.3% | OVCAR-3 ovarian 109% | NCI/ADR-RES ovarian 91.6%

COc1cc(Cn2c(C(F)(F)F)cc3c(Cl)ncnc32)ccn1
active: RPMI-8226 leukemia 6.17% | OVCAR-8 ovarian -16% | OVCAR-4 ovarian -58.4% | IGROV1 ovarian -90.6% | OVCAR-3 ovarian -52.4%
inactive: OVCAR-5 ovarian 93.7% | SK-OV-3 ovarian 75.4% | NCI/ADR-RES ovarian 67.7%

COC[C@@H](CC(C)C)N=C1N/C(=C\c2ccc3ncsc3c2)C(=O)N1C
active: RPMI-8226 leukemia 3.65% | OVCAR-5 ovarian -6.76% | IGROV1 ovarian 9.21% | OVCAR-3 ovarian 3.27% | NCI/ADR-RES ovarian 0.43%
inactive: OVCAR-8 ovarian 17.6% | OVCAR-4 ovarian 29.3% | HS 578T breast 15.4%
